Measured values taken from ChEMBL document CHEMBL3988442, “University of Dundee, Small-Polar-MMV Screening Library” (2021).
Among all 66,000 compounds or so, about 960 (1.5%) showed an effect of 50% or more. This excerpt belongs to a sample that is enriched for strong results.

Tested on: Trypanosoma brucei
Experiment: Trypanosoma brucei 72 hour study
Assay type: functional, organism-based
Parameters: scale not given: in the data most compounds retested in dose-response had high values

Row | Structure (SMILES) | Percent Effect (30 µM, 30.03 µM) | Percent Effect (30.3 µM, […])
1 | O=C(N1CCCC1)N1C[C@H]2CCC[C@@]2(COCc2ccccn2)C1.O=C(O)C(F)(F)F |  | 8.939%
2 | CN1CCN(c2cc(NC(=O)Cn3ccc4ccccc43)ncn2)CC1 |  | 101.2%
3 | O=C(NCc1ccco1)[C@@H]1CCO[C@@H]2CCN(CC3CC3)C[C@@H]21.O=C(O)C(F)(F)F | -21.92% | 
4 | COc1ccc(C)cc1NC(=O)Nc1cnc(N2CCCC2)nc1 | -9.808% | 
5 | Cc1cccc(CNC(=O)CNc2cc(CO)ccc2Cl)c1 | 50.69% | 
6 | Cc1ccccc1SC1CCN(C(=O)C2CNCC(=O)N2)CC1 (stereo unspecified) |  | 6.741%
7 | CC1=CC[C@@H]2CN(C(=O)c3ccc(-c4cc[nH]n4)cc3)C[C@@H]2C1 | 55.2% | 
8 | CCN1CCCC(O)(c2nc(C)c(CCOc3ccccc3F)s2)CC1 (stereo unspecified) |  | -7.056%
9 | COCCN1CCC2(CC1)CCN(Cc1ccccn1)CC2.O=C(O)C(F)(F)F.O=C(O)C(F)(F)F |  | -12.12%
10 | CN(C(=O)Cc1ccc(NC(=O)NC2CCC2)cc1)c1ccccc1 | -6.814% | 
11 | O=C(O)c1cc(-c2ccn(CC3CC3)n2)n2ccccc12 |  | -1.96%
12 | COc1cccc(-c2noc(C3CCN(Cc4ccccc4C)C3)n2)c1.Cl (stereo unspecified) |  | -12.24%
13 | O=C(CC1CC1)N1CCC2(CC1)CN(c1ncccn1)CCO2 | 61.77% | 
14 | CCCN1CCC(NC(=O)c2csc(C)c2-c2ccccc2)CC1 |  | -89.86%
15 | CN(Cc1ccccn1)C1COC2(CCN(Cc3nccs3)CC2)C1 (stereo unspecified) | 58.22% | 
16 | CC(C)n1c(=O)nc2n1C(=O)N(c1ccccc1)C2 | 14.82% | 
17 | COC(=O)CN1CC(c2nc(Cc3ccccc3)no2)C1.O=C(O)C(=O)O | 101% | 
18 | CC(=O)c1ccc(NC(=O)c2ccc3c(c2)C2(CCCCC2)CN3)cc1.O=C(O)C(F)(F)F |  | -13.93%
19 | CC(C)(N)C(=O)N1CCCC(C(=O)c2ccc(C(C)(C)C)cc2)C1 (stereo unspecified) |  | 89.7%
20 | O=C(O)c1ccccc1-c1c(-c2ccccc2)ncn1CC1CCCO1 (stereo unspecified) | -42.19% | 
21 | CCC1CN(C)c2ccccc2CN1C(=O)CCn1cncn1 (stereo unspecified) | 12.6% | 
22 | COCC1c2c(cnn2CC2CC2)CCN1Cc1nccs1.O=C(O)C(F)(F)F.O=C(O)C(F)(F)F (stereo unspecified) | 52.09% | 
23 | CC(C)c1cc(=O)[nH]c(-n2nc(C3CC3)cc2N)n1 | 99.41% | 
24 | O=C(NCC1CCCO1)N1CCN(Cc2ccc3c(c2)CCO3)CC1 (stereo unspecified) |  | 17.02%

Row | Structure (SMILES) | Percent Effect (30 µM, 30.03 µM) | Percent Effect (30.3 µM, […])
25 | COc1ccc(-c2nc3c([nH]2)CCCNC3=O)cc1OC | -51.91% | 
26 | Cc1c(C)n(-c2ccccn2)c2nc3c(c(N)c12)CCCCC3 | -26.49% | 
27 | CO[C@H]1CN(C(C)C)C[C@@H]1NC(=O)Nc1ccc(C(F)(F)F)cc1 | 82.01% | 
28 | Cc1nc(Nc2cnccn2)cc(C2CCCN2)n1.Cl (stereo unspecified) |  | -13.8%
29 | COc1ccc(-c2c[nH]c([C@@H]3COCCN3)n2)cc1 | -38.08% | 
30 | O=C(O)C(F)(F)F.O=C(O)C(F)(F)F.c1cnc(N2C[C@H]3CCN(CCN4CCCC4)C[C@H]3C2)cn1 |  | 4.729%
31 | CN(C)c1ccc(CN(CCCn2ccnc2)Cc2c[nH]cn2)cc1.O=C(O)CC(O)(CC(=O)O)C(=O)O |  | 101.7%
32 | Cc1ccc(N2CCC(c3[nH]ncc3Cc3ccccc3)CC2)nn1 | 58.22% | 
33 | Cn1c(CN2CCN(CC3CCCO3)CC2)nc2ccccc21 (stereo unspecified) |  | -39.6%
34 | COc1ccccc1CNC(=O)Cn1ncc2c1c(C)nn2C | 68.66% | 
35 | CN(C(=O)c1ncn2c1CN(C)S(=O)(=O)c1ccccc1-2)C1CC1.O=C(O)C(F)(F)F | -19.09% | 
36 | CC1(C)CNC(=O)c2nc(-c3n[nH]c(=O)[nH]3)[nH]c2C1 | -63.36% | 
37 | Br.Cc1ccc(C(=O)CN(C2=NCCCCC2)c2ccccc2)cc1 | -7.636% | 
38 | O=C(NCCC1COc2ccccc2O1)c1ccc(N2CC(O)C2)nc1 (stereo unspecified) | 57.01% | 
39 | CCC1CCCCN1CCNC(=O)N1CCN(Cc2ccon2)CC1 (stereo unspecified) | 20.59% | 
40 | CN1CCN(Cc2cnc3n2CCN(CCc2ccccc2)C3)CC1.O=C(O)C(F)(F)F.O=C(O)C(F)(F)F.O=C(O)C(F)(F)F |  | -12.43%
41 | Nc1ncc(-c2ccc(C(F)(F)F)cc2)c(C2CCCNC2)n1 (stereo unspecified) |  | 90.9%
42 | OC1(CN2CCC(Oc3cccc(C(F)(F)F)c3)CC2)CNCCOC1 (stereo unspecified) | -13.41% | 
43 | Cc1nc[nH]c1CN1CCN(C(=O)C2(C)CC2)[C@H]2CS(=O)(=O)C[C@H]21 | 1.317% | 
44 | N#Cc1cccc(CN2CC[C@@H]3[C@@H]2CC(=O)N3Cc2cccnc2)c1.O=C(O)C(F)(F)F.O=C(O)C(F)(F)F | -2.932% | 
45 | I.c1ccc(OCCNC2=NCCCN2)cc1 | -0.004482% | 
46 | CC(C)NC(=O)c1cc2c(c3ccccc3n2C)n1C(=O)N(C)C | 61.67% | 
47 | Cc1ccc(CN2C[C@@H]3COC[C@@H](CC(=O)N4CCOCC4)[C@@H]3C2)s1.O=C(O)C(F)(F)F | -11.98% | 
48 | O=C(c1cc2cc(F)ccc2[nH]1)N1CCC(Nc2cccnn2)CC1 |  | -6.499%

Row | Structure (SMILES) | Percent Effect (30 µM, 30.03 µM) | Percent Effect (30.3 µM, […])
49 | Cc1nn(C)c2nc(-c3ccccn3)nc(NCCC3CCCN3C)c12 (stereo unspecified) | -75.32% | 
50 | CCCN(CCC)c1ncc(S(=O)(=O)c2cccc(C)c2)c(N)n1 |  | 1.054%
51 | CNC(=O)C1CCN(Cc2nc(-c3ccc(SC)cc3)oc2C)C1 (stereo unspecified) | 5.239% | 
52 | Cc1cc(N2CCC(N(C)C(=O)c3ccccc3F)CC2)nc(C)n1 | -12.35% | 
53 | CCN(Cc1ccc(O)c(C(=O)O)c1)CC1CCOCC1 | -62.42% | 
54 | COc1cccc(Nc2nc(C3CCCNC3)c3sc(C)c(C)n23)c1.Cl (stereo unspecified) |  | 2.239%
55 | COC(=O)Cn1c(=O)nc2n1C(=O)N(c1cccc(Cl)c1)C2 | -8.775% | 
56 | CC1CN(C)c2ccccc2CN1CCn1cncn1 (stereo unspecified) | -41.9% | 
57 | O=C(O)c1cc(-c2ccoc2)cc(S(=O)(=O)NC2CC2)c1 | 27.37% | 
58 | O=C(CCSc1ccc(F)cc1)N1CCN(c2cnccn2)CC1 | -62.17% | 
59 | CN1CC(C(=O)NCCc2ccn(-c3ccc(F)cc3)n2)CC1=O (stereo unspecified) |  | -29.7%
60 | NC(=O)C1CN(C(=O)Nc2cc(Cl)cc(Cl)c2)CCO1 (stereo unspecified) | 103.3% | 
61 | Fc1cccc(CN2CCC3(CCCN3c3ncccn3)CC2)c1.O=C(O)C(F)(F)F |  | -16.3%
62 | O=c1c(CN2CCCCCC2)coc(O)c1CN1CCCCCC1 | 14.22% | 
63 | Oc1cccc(CNCc2ccc(-n3cncn3)nc2)c1 |  | -113.8%
64 | O=C(O)C(F)(F)F.O=C(c1cscn1)N1CCc2c(COCC3CC3)cncc2C1 |  | -26.29%
65 | CN(C)c1ncc(C2Nc3cc(Cl)ccc3C3=NCCCN32)cn1.Cl (stereo unspecified) |  | 62.93%
66 | CC(C)CS(=O)(=O)N1C[C@H]2C[C@H](C(=O)N3CCN(C)CC3)[C@@H](C1)O2.O=C(O)C(F)(F)F |  | -51.72%
67 | CN1CC[C@]2(CN(CC3CCOCC3)C[C@H]2c2ccccc2)C1=O.O=C(O)C(F)(F)F |  | -1.885%
68 | Brc1cccnc1OC1CCNCC1.Cl | -18.95% | 
69 | CCOc1ccc(C(=O)N2CCCC(c3nccn3C)C2)cc1OCC (stereo unspecified) | -33.07% | 
70 | COc1ccc(NC(=O)c2cnc(C3CCN(C)CC3)nc2C)cc1 |  | -7.704%
71 | CC(C)N(C)Cc1cnc2n1CCN(Cc1cccc(F)c1)C2.O=C(O)C(F)(F)F.O=C(O)C(F)(F)F |  | -6.591%
72 | Cc1cccc(CN2C(=O)CCC23CCN(C(=O)NC(C)C)CC3)n1.O=C(O)C(F)(F)F |  | -47.32%

Row | Structure (SMILES) | Percent Effect (30 µM, 30.03 µM) | Percent Effect (30.3 µM, […])
73 | CS(=O)(=O)N1CC2(CCN(C(=O)c3ccncc3)CC2)c2ccccc21.O=C(O)C(F)(F)F |  | -14.55%
74 | CCc1ncc(CN2CCOC(Cc3cccc(F)c3)C2)cn1 (stereo unspecified) |  | -57.81%
75 | O=C(NCC1OCCc2cn(CC3CC3)nc21)c1ccsc1 (stereo unspecified) | 104.3% | 
76 | CCN1CCCC(O)(c2nc(C)c(CCOc3ccccc3Cl)s2)CC1 (stereo unspecified) |  | 33.23%
77 | CO[C@H]1CN(C(C)C)C[C@@H]1NC(=O)Nc1cccc(SC)c1 | -47.34% | 
78 | Cc1ccc(S(=O)(=O)Nc2ccc(=O)n(C)c2)c(Br)c1 |  | -36.73%
79 | Cc1nc(CNC(=O)N2CCN(c3ccc(Cl)cn3)CC2)sc1C |  | 8.84%
80 | Cn1nc(C(=O)NCc2cccs2)c2c1CCS(=O)(=O)C2 |  | -10.45%
81 | CC(C)NC(=O)Cn1ccc2c(Cl)cccc21 | -29.64% | 
82 | CC(C)c1ncc(-c2cc(C3CCC3)nc(N)c2C#N)cn1 | 17.32% | 
83 | Cc1nc(C2CCNCC2)cc(N(C)Cc2cc3cc(F)ccc3[nH]2)n1 | 7.512% | 
84 | CC1=N[C@@]2(CC[C@@H]3CN(Cc4ccccc4)C[C@@H]32)C(=O)N1CC1CC1.O=C(O)C(F)(F)F |  | -40.35%
85 | Cc1cncc(NC(=O)c2ccc(CN3CC[C@H](O)C3)cc2)c1 |  | -21.22%
86 | CS(=O)(=O)NCc1cnc2n1CCN(Cc1cccnc1)CC2.O=C(O)C(F)(F)F.O=C(O)C(F)(F)F | -10.23% | 
87 | Cc1nc(NC(=O)C2CCCN(C(N)=O)C2)sc1-c1ccccc1 (stereo unspecified) | 57.12% | 
88 | CC(C)c1nnc2ccc(N3CCCC(C(=O)Nc4nccs4)C3)nn12 (stereo unspecified) | -31.38% | 
89 | O=C(O)C(F)(F)F.O=C(c1ccccc1)N1C[C@H]2CCC[C@@]2(COCc2ccncc2)C1 | -75.85% | 
90 | Cl.Clc1ccccc1OCCc1cc(C2CCNC2)n[nH]1 (stereo unspecified) |  | -6.852%
91 | COC(=O)C(CCSC)NC(=O)Cc1c(C)nn(-c2ccccc2)c1C (stereo unspecified) |  | 100.4%
92 | COc1ncc(-c2cc(-c3ccn(C)c3)nc(N)c2C#N)cn1 | -14.16% | 
93 | Cc1cccc(N2CCC3(CCN(C(=O)c4cccnc4)CC3)C2)n1.O=C(O)C(F)(F)F.O=C(O)C(F)(F)F | 38.81% | 
94 | CCCn1cc(-c2cc(-c3cc(CC)n[nH]3)c(C#N)c(N)n2)c(C)n1 | 41.43% | 
95 | Cc1ccc(CN2C[C@H](NC(=O)c3nccn3C)[C@H]3OCCC[C@H]32)o1 |  | -18.85%
96 | O=C(O)C(F)(F)F.O=C(c1cnccn1)N1CCCC2(CCN(Cc3ccsc3)CC2)C1 |  | -8.407%
